This is part of a sample that, as a whole, favours compounds with a hit. Of some 83,000 tested, about 20% had one in any assay.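 Values shown are percent growth following 48 h exposure of cells in 96-well plates to a single concentration of compound; below 10 was considered active.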 Unmarked numbers belong to inactive results. Active and inactive are the calls of the source.

One experiment has as its system NCI-H460 lung. Kind of experiment: NCI-60 one-dose screen, 48 h (100 = growth as untreated, 0 = no growth, -100 = all killed). The settings on record: 10 µM.
As for `O=C(Nc1ccc(Cl)c(C(F)(F)F)c1)c1cncc(C#Cc2cnc3ccc(N4CCOCC4)nn23)c1`, the growth was 29.3%.

Consider `O=C(c1ccccc1)n1ccc(-c2cc3cc(Br)ccc3oc2=O)n1`, for which the growth is 9.4% (active).

`Clc1ccc(/C=N/Nc2ncnc3sc4c(c23)CCN(Cc2ccccc2)C4)cc1`: the growth was -75.6% (active).

Regarding `Nc1cc(-c2cccc(C(=O)NCc3ccc4c(c3)OCO4)c2)ccn1`, the growth is 111%.

A further experiment relates to HOP-92 NSCLC. The experiment is described as above. The settings on record: 10 µM.
In the case of `COC(=O)CC1CC1C1Cc2c(nc(N(C)S(C)(=O)=O)nc2C(C)C)-c2ccc(F)cc21` (stereo unspecified), the growth is 84%.

Regarding `CN1CCN(c2ccc(Nc3nc(N4CCN(S(=O)(=O)c5ccc(Cl)cc5)CC4)c4sccc4n3)cc2)CC1`, the growth was 69.1%.

For the compound `Cc1ccc(-c2ccc(SCC(=O)Nc3ccc(Cl)c(C(F)(F)F)c3)nn2)cc1`, the growth was 72.7%.

In the case of `Oc1ccc(/C=C2\CCCc3cc4ccc(O)cc4[o+]c32)c(O)c1`, the growth was 40.9%.

Regarding `O=C(Nc1ccc(F)c(Cl)c1)c1cc(-c2ccc(F)cc2F)ccc1O`, the growth is -20.6% (active).

In the case of `CCN1CCN(c2ccc(NC(=O)Nc3ccc4c(c3F)CCN4c3ccnc(C(=O)NC)c3)cc2C(F)(F)F)CC1`, the growth is 82.3%.

Consider `O=C(CS(=O)(=O)c1oc(-c2ccc(Cl)cc2)nc1S(=O)(=O)c1ccccc1)N1CCCC1`, for which the growth was -73% (active).

As to `C=C(C)[C@@H]1CC[C@]2(C)[C@H](CC=C3[C@@H]4CC(C)(C)CC[C@]4(C(=O)N4CCOCC4)CC[C@]32C)[C@@]1(C)CCCN`, the growth was -77.1% (active).

On to `COc1ccccc1C(=O)NNC(=O)CSc1nc2c(c(=O)[nH]1)CCCC2`, for which the growth was 86.2%.

Consider `Cc1ccc(/C(N)=N/c2sc(-c3ccccc3)nc2-c2ccccc2)cc1`, for which the growth is 90.2%.

`O=C(COc1ccc(NC(=O)Nc2ccc(Cl)cc2)cc1)N=Nc1c(O)[nH]c2ccc([N+](=O)[O-])cc12`: the growth was -36.2% (active).

In the case of `COc1cc(/C=C/C(=O)c2cc(OC)c(OC)c(OC)c2)ccc1Oc1nc(Nc2ccc(F)cc2)nc(N(C)C)n1`, the growth was -42.3% (active).

Take `Cc1ccc(CSc2nc(-c3ccc(F)cc3)c(C#N)c(=O)[nH]2)cc1`: the growth was 96.7%.

With `CCCn1c(O)c(N=Nc2nc(-c3cc4ccccc4oc3=O)cs2)c2cc(Br)ccc21`, the growth is 86.3%.

Consider `CN1CCN(Cc2ccc(NC(=O)c3cncc(C#Cc4cnc5ccc(N[C@@H]6CCOC6)nn45)c3)cc2C(F)(F)F)CC1`, for which the growth was -82% (active).

As for `c1ccc(C(=C(c2ccc(OCCN3CCCCC3)cc2)c2ccc(OCCN3CCCCC3)cc2)C2CCCC2)cc1`, the growth is -61% (active).

In the case of `Cc1ccc(-c2cc(C(=O)N=Nc3c(O)[nH]c4ccccc34)c3ccccc3n2)cc1`, the growth is 21.6%.

Turning to `N#Cc1c(NC(=O)c2ccc(C(F)(F)F)cc2)sc2c1CCC(=O)C2`, the growth is -57% (active).

As to `CCOC(=O)C1NN(c2ccc(S(N)(=O)=O)cc2)c2nc3nc(-c4cccs4)cc(-c4cccs4)c3c(=O)n21` (stereo unspecified), the growth is 61.5%.

Turning to `Cc1ccc(-c2cc(C(=O)N=Nc3c(O)[nH]c4ccc(Br)cc34)c3ccccc3n2)cc1`, the growth is 87.6%.

Consider `CC1(c2ccccc2)NC(=O)N(CC(=O)Nc2ccc(C(=O)/C=C/c3ccc(Cl)cc3)cc2)C1=O` (stereo unspecified), for which the growth is -10.4% (active).

`O=C(N/N=C/c1ccc(-c2cccc([N+](=O)[O-])c2)o1)c1[nH]c2ccc(Br)cc2c1-c1ccccc1`: the growth was 55.7%.

As to `CN(C)c1ccc(/C=C/c2nc3ccccc3c(=O)n2CC(=O)Nc2ccc(Cl)cc2)cc1`, the growth is -13.6% (active).

Turning to `CCCSc1nc(NC2CC2)c(C#N)c(-c2ccc(OC)cc2)n1`, the growth is 77.7%.

Take `C=C1CCC2C3(C)COC(c4c(F)cccc4F)OC3CCC2(C)C1CC(O)C1=CCOC1=O` (stereo unspecified): the growth was 55.4%.

Regarding `O=C(N=Nc1c(O)[nH]c2ccc(Br)cc12)c1ccc2nc(-c3ccccc3)[nH]c2c1`, the growth is -78.8% (active).

For the compound `CS(=O)(=O)Nc1ccc(-c2ccc3c(c2)ncn3-c2ccc(NC(=O)Nc3ccc(Br)cc3)cc2)cc1`, the growth was 26.8%.

With `COC1=C[C@@]23CCC(=O)N2CCc2cc4c(cc2[C@H]3[C@H]1OC(=O)C(C)(C)O)OCO4`, the growth is 92%.

Consider `Cc1cc(C)nc(/N=C(\N)Nc2ccc(S(=O)(=O)Nc3nc(C)cc(C)n3)cc2)n1`, for which the growth was 117%.

For `CC(=O)NS(=O)(=O)c1ccc(NC(=O)CSC2=NC(c3ccccc3)C(C(C)=O)=C(C)N2)cc1` (stereo unspecified), the growth is 134%.

Consider `COc1cc2c3c(n(CCCNCCO)c(=O)c2cc1OC)-c1nc2c(cc1C3=O)OCO2`, for which the growth was 7.23% (active).

For the compound `C/C(=C\CC/C=C(\C)CC/C=C(\C)CC[C@@H](O)C(C)(C)O)CC/C=C(\C)CC[C@@H](O)C(C)(C)O`, the growth was 26%.

As to `C=CC(=O)Nc1nc(-c2cccc(NS(=O)(=O)c3cccc4c(N(C)C)cccc34)c2)cs1`, the growth was -49.2% (active).

On to `O=C(Nc1ccc(Cl)c(C(F)(F)F)c1)c1cncc(C#Cc2cnc3ccc(N4CCOCC4)nn23)c1`, for which the growth was -48.6% (active).

As to `O=C(c1ccccc1)n1ccc(-c2cc3cc(Br)ccc3oc2=O)n1`, the growth was 34.7%.

For `Clc1ccc(/C=N/Nc2ncnc3sc4c(c23)CCN(Cc2ccccc2)C4)cc1`, the growth was -59.6% (active).

For the compound `Nc1cc(-c2cccc(C(=O)NCc3ccc4c(c3)OCO4)c2)ccn1`, the growth is 89.4%.

The record behind these values is PubChem BioAssay (NCI).
